Hit rate of the full screen: of about 30,000 compounds, about 580 (1.9%) were called active. Rule as the data show it: active = inhibition above about 43%; inactive = the rest. Shown is part of a subset that was picked to be rich in actives.

Serine/threonine-protein kinase ULK1 (Homo sapiens), sequence (O75385 whole entry, looked up): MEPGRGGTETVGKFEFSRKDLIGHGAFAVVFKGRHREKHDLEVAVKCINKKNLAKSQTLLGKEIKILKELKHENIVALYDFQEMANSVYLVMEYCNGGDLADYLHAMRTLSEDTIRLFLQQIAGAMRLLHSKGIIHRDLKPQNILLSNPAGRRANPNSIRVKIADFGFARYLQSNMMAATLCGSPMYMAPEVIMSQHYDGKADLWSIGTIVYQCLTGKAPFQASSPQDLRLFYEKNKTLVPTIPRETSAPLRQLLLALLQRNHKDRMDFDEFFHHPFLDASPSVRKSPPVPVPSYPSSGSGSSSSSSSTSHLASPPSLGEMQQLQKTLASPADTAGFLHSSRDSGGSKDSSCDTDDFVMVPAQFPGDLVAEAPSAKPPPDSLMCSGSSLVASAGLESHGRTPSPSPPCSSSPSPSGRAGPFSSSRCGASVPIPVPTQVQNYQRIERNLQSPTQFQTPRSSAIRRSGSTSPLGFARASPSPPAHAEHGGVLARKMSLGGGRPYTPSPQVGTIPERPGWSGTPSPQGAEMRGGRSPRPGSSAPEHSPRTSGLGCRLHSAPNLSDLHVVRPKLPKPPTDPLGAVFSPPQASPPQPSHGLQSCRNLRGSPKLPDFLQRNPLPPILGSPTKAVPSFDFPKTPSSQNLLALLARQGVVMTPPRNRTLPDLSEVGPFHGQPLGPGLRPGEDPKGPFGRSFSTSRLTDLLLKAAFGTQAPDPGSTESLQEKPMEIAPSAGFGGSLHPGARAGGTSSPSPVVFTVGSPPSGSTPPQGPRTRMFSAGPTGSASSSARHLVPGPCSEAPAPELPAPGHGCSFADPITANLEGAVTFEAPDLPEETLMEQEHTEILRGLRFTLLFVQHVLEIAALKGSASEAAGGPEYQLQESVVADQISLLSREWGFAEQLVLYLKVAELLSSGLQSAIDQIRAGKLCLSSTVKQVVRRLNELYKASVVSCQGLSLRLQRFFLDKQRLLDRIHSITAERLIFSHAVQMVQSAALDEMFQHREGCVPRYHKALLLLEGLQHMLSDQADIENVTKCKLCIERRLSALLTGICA

This experiment addresses Serine/threonine-protein kinase ULK1 (Homo sapiens) (UniProt O75385). Put plainly: inhibition of human autophagy kinase ULK1 – biochemical, AlphaScreen, primary screen (AID 1259251).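 Also: 0% = median of compound wells and 100% = no enzyme.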 The following applies: AlphaScreen Atg13 phosphorylation by ULK1, luminescence; at 5.96 µM; active compounds read high. In general terms: Bead proximity is the source of the signal in Alpha formats.
By inhibition is commonly meant the drop in the measured response relative to a control, in per cent. Consider `COC(=O)c1ccc(Cn2c(-c3nnc(CC(C)C)o3)cc3ccccc32)o1`, for which the inhibition was -10% (inactive).

With `O=C(NCCc1ccc(O)cc1)c1csc(Nc2cnccn2)n1`, the inhibition was 12.4% (inactive).

In the case of `Oc1c(Cl)cc(Cl)c(Cl)c1Cc1c(O)c(Cl)cc(Cl)c1Cl`, the inhibition is 75.9% (active).

As for `COc1cccc(C(=O)Nc2nc3ccc(-c4ccncc4)cc3s2)c1`, the inhibition is 14.9% (inactive).

Consider `CCCNC(=O)Cc1cn(-c2ccc(Nc3ccc(-n4ccnc4)cc3)nn2)c2ccccc12`, for which the inhibition was 0.04% (inactive).

For the molecule `Cc1ccc(C)c(NS(=O)(=O)c2ccc3c(c2)OCCCO3)c1`, the inhibition is 0.58% (inactive).

For `c1ccc(CN2CCC(Nc3nc(NCCN4CCOCC4)c4ncn(C5CCCCC5)c4n3)CC2)cc1`, the inhibition is 7.74% (inactive).

Consider `Fc1ccc(CNc2ncc3ccc(-c4cn[nH]c4)cc3c2Cl)cc1`, for which the inhibition is 70.6% (active).

On to `Cn1c(Nc2nc(NCc3cccc(C(F)(F)F)c3)c3ncn(C4CCCCC4)c3n2)nc2ccccc21`, for which the inhibition is 8.91% (inactive).

Take `COc1cc(N2CCOCC2)ccc1Nc1cc(Nc2ccccc2C(N)=O)ccn1`: the inhibition was 7.87% (inactive).

Consider `CNC(=O)c1cc(F)ccc1Nc1cc(Nc2ccc3c(c2)CCC(=O)N3)ncc1C(F)(F)F`, for which the inhibition was 85.8% (active).

Regarding `CN1CCN(c2ncn(-c3ccc(Nc4nccc(-c5ccc(NS(C)(=O)=O)cc5)n4)cc3)n2)CC1`, the inhibition is 63.3% (active).

Consider `COc1ccc(CCNc2nc(-c3ccc(N4CCOCC4)nc3)ncc2C)cc1`, for which the inhibition is -5.93% (inactive).

Turning to `Oc1ccc(CCNc2nc(Nc3ccncn3)nc3c2ncn3C2CCCCC2)cc1`, the inhibition was 14.6% (inactive).

Turning to `CCN(CC)C(=O)C1CCCN(c2nc3ccc(C(=O)Nc4ccc(NC(C)=O)cc4)cc3s2)C1` (centres undefined), the inhibition is -20.8% (inactive).

Take `CC1(C(=O)Nc2ccc(-c3cn[nH]c3)cc2)COc2ccccc2C1` (centres undefined): the inhibition is -8.37% (inactive).

Regarding `O=C(Nc1ccc2[nH]ncc2c1)c1ccnc(OC2CCN(Cc3ccccc3)CC2)c1`, the inhibition was -8.14% (inactive).

Turning to `CC(=O)NNC(=O)C(C)Oc1ccc(Cl)cc1Cl` (centres undefined), the inhibition was 3.12% (inactive).

As to `Cc1ncn(-c2ccc(Nc3nccc(-c4cc(C#N)cc(NC5CCN(C)CC5)c4)n3)cc2)n1`, the inhibition was 3.12% (inactive).

Take `C1=C2[C@@H](c3ccccc3)N3CCC[C@@H]3[C@H]3CCC[C@@]23OCC1`: the inhibition is -9.95% (inactive).

Take `CN1CCN(C(=O)c2ccc(-c3cc(NCc4cccc(C(F)(F)F)c4)ncn3)cc2)CC1`: the inhibition is -4.67% (inactive).

As to `CC(C)n1cnc2c(NCc3ccccc3)nc(NC3CCC(O)CC3)nc21` (centres undefined), the inhibition is 0.05% (inactive).

As for `O=C(Nc1ccccc1)c1ccc2nc(NCCN3CCOCC3)sc2c1`, the inhibition is 2.47% (inactive).

As to `COc1nc(Nc2ccccc2)nc(-c2ccc(C(=O)NC3CC3)cc2)n1`, the inhibition is 22.8% (inactive).

In the case of `CNC(=O)c1ccccc1Nc1cc(NC(=O)Cc2ccc(F)c(F)c2)ncc1C(F)(F)F`, the inhibition was 32.8% (inactive).

Consider `c1cc(Nc2nc(Nc3ccc(N4CCOCC4)cc3)c3ncn(-c4ccsc4)c3n2)ccn1`, for which the inhibition is 19.3% (inactive).

`CNC(=O)c1ccccc1Nc1cc(NC(=O)Cc2ccc([N+](=O)[O-])cc2)ncc1C(F)(F)F`: the inhibition is 40.8% (inactive).

As for `O=C(NCCc1ccc(O)cc1)c1csc(Nc2ccc(N3CCOCC3)cc2)n1`, the inhibition was 13.3% (inactive).

On to `CC(C)N(CCNC(=O)c1ccnc(Nc2ccc(C(F)(F)F)cc2)c1)C(C)C`, for which the inhibition was -25.3% (inactive).

With `CCN(CC)C(=O)C1CCCN(c2cccc(C(=O)NCc3nc4ccccc4[nH]3)c2)C1` (centres undefined), the inhibition was 7.49% (inactive).

Consider `CC(=O)c1cccc(-c2nc3ncnc(NCc4nc5ccccc5[nH]4)c3[nH]2)c1`, for which the inhibition is -5.39% (inactive).

`Nc1nc(NCc2cccnc2)nc2c1ncn2-c1ccsc1`: the inhibition is 2.79% (inactive).

As for `Cc1cc(NC2CC2)nc(N2CCCC2CO)n1` (centres undefined), the inhibition is -3.85% (inactive).

In the case of `COc1ccc(CNC(=O)c2c[nH]c3cc(-c4cn[nH]c4)ccc23)cc1`, the inhibition was -3.48% (inactive).

Regarding `FC(F)(F)c1cnc(Nc2ccc(N3CCOCC3)cc2)cc1-n1ncc2ccccc21`, the inhibition is 2.76% (inactive).

With `COc1cc2nc(Nc3ccc(-n4ccnc4)cc3)nc(Nc3cc(OC)c(OC)c(OC)c3)c2cc1OC`, the inhibition was -15.5% (inactive).

For `COc1ccc(-c2nc(NCCN3CCOCC3)c3ncn(-c4ccccc4)c3n2)cn1`, the inhibition was -16.5% (inactive).

Regarding `CC(C)n1cnc2c(NC3CCN(Cc4ccccc4)CC3)nc(Nc3ccc(N4CCOCC4)cc3)nc21`, the inhibition was 11.3% (inactive).

Take `O=C(NCc1cccc(Cl)c1)Nc1ccc(-c2cn[nH]c2)cc1`: the inhibition is 16% (inactive).

As to `O=C(Nc1ccc(N2CCOCC2)cc1)c1cnc(Nc2ccc(-n3ccnc3)cc2)s1`, the inhibition is 17.6% (inactive).

For the molecule `Fc1cnc(Nc2ccc(Cn3ccnc3)cc2)nc1-c1cccc(N2CCOCC2)c1`, the inhibition was 45.9% (active).

On to `CC(=O)OCc1nc2ccc(-c3ccncc3)cc2[nH]1`, for which the inhibition is -6.82% (inactive).

`c1ccc(-c2ncn[nH]2)c(Nc2ccnc(Nc3ccc(N4CCOCC4)cc3)c2)c1`: the inhibition was 24.2% (inactive).

In the case of `CN(C)c1cccc(Nc2nccc(NCc3ccccc3)n2)c1`, the inhibition is 1.8% (inactive).

Regarding `CCN(CC)C(=O)C1CCCN(c2nc(NCCOc3ccccc3)c3ncn(C(C)C)c3n2)C1` (centres undefined), the inhibition was 4.04% (inactive).

For `O=C(NCCCN1CCCC1=O)c1cnc(-c2ccccc2)s1`, the inhibition is 0.58% (inactive).

`c1ccc(N2CCN(c3nc(NCCN4CCOCC4)c4ncn(C5CCCCC5)c4n3)CC2)nc1`: the inhibition was -0.56% (inactive).

Regarding `CCCNC(=O)c1ccc2nc(-c3c(C)nn(C)c3C)sc2c1`, the inhibition was 1.04% (inactive).

Turning to `c1ccc(Nc2nccc(Nc3ccc(N4CCOCC4)cc3)n2)cc1`, the inhibition is 4.53% (inactive).

Take `O=C(NCc1nc2ccccc2[nH]1)c1cccc(-c2cccs2)c1`: the inhibition was 1.37% (inactive).

On to `Cc1ccc(CNC(=O)c2cn(C)c3c(=O)n(-c4ccccc4)c(=O)[nH]c23)cc1`, for which the inhibition is 1.67% (inactive).

As for `O=C1CCCN1CCCNc1nc(-c2ccccc2)nc2nc[nH]c12`, the inhibition was 9.26% (inactive).

Take `O=C1CCCN1CCCNc1nc(Nc2ccc3ncccc3c2)nc2nc[nH]c12`: the inhibition is 67.6% (active).

In the case of `COc1ccc(-n2cc(-c3ccccc3[N+](=O)[O-])cn2)cc1`, the inhibition was -17.3% (inactive).

As to `COc1ccc(CCNc2nc(Nc3ncccn3)nc3c2ncn3CCN2CCCC2=O)cc1`, the inhibition is 27.6% (inactive).

Turning to `CC(C)n1c(-c2csc3ccccc23)nc2c(NCc3ccccc3)ncnc21`, the inhibition is 0% (inactive).

For the molecule `COc1cc(Nc2ccc(N3CCC(C(=O)NCc4nc5ccccc5[nH]4)CC3)nn2)cc(OC)c1OC`, the inhibition was 7.51% (inactive).

Take `Cc1cnc(-c2c(C)nn(C)c2C)nc1NCCN1CCOCC1`: the inhibition is 3.9% (inactive).

As to `Cc1cnc(-c2c(C)noc2C)nc1Nc1ccc(N2CCOCC2)cc1`, the inhibition was -1.73% (inactive).

With `O=C(NC1CC1)c1cccc(Nc2cccnc2)n1`, the inhibition was -1.02% (inactive).

Take `COc1cc(NC(=O)c2cnc(Nc3ccc(C(F)(F)F)cc3)s2)cc(OC)c1OC`: the inhibition was -10.3% (inactive).

Consider `CC(C)n1cnc2c(NCc3cccnc3)nc(Nc3ccc(N4CCOCC4)cc3)nc21`, for which the inhibition was 1.97% (inactive).

Take `COc1cc2nc(Nc3ccccc3)nc(NCc3cccc(C(F)(F)F)c3)c2cc1OC`: the inhibition is -26.9% (inactive).

Take `FC(F)(F)c1ccc(Cn2cnc3c(Nc4ccc5c(c4)OCO5)nc(N4CCC(N5CCOCC5)CC4)nc32)cc1`: the inhibition is 10% (inactive).

On to `CCN(CC)CCNC(=O)c1ccc(Nc2cc(Nc3ccccc3C(=O)NC)c(C(F)(F)F)cn2)nc1`, for which the inhibition was 92.4% (active).

Take `CC(C)n1cnc2c(Nc3ccc(N4CCOCC4)cc3)nc(Nc3ccncc3)nc21`: the inhibition was 55.3% (active).

With `COc1cc(CNC(=O)c2cnc3cc(-c4cn[nH]c4)ccn23)cc(OC)c1`, the inhibition was -6.5% (inactive).

Take `Cn1cc(-c2nc(Nc3ccc(-n4cnc(N5CCC(O)CC5)n4)cc3)ncc2Br)cn1`: the inhibition is 85.1% (active).

On to `Cc1c[nH]c2ncnc(-c3ccc4c(C(=O)Nc5cccc(C(=O)NC(C)C)c5)n(CC5CC5)nc4c3)c12`, for which the inhibition is 50.2% (active).

Turning to `c1cnc2ccc(Nc3nc4ncnc(NCc5nc6ccccc6[nH]5)c4[nH]3)cc2c1`, the inhibition is 15.5% (inactive).

As for `CNC(=O)c1ccccc1Nc1cc(NC(=O)C2(c3ccccc3)CC2)ncc1C(F)(F)F`, the inhibition is -23.5% (inactive).

In the case of `O=C1NC(=S)NC(=O)C1=Cc1ccc(-c2ccc([N+](=O)[O-])c(Cl)c2)o1`, the inhibition was 24.2% (inactive).

In the case of `O=C(NC1CC1)c1ccc(-c2nccc(NCc3nc4ccccc4[nH]3)n2)cc1`, the inhibition was -2.79% (inactive).

With `Cn1nccc1Nc1cc(Nc2ccc(N3CCOCC3)cc2)ncn1`, the inhibition was 17.2% (inactive).

Turning to `O=C(NCc1ccccc1)c1csc(Nc2ccc(N3CCOCC3)cc2)n1`, the inhibition is 25.3% (inactive).

Regarding `CC(C)NC(=O)c1cccc(Nc2nccc(-c3ccc4nc(C5CC5)nc(N5CCCC5)c4c3)n2)c1`, the inhibition is -33.9% (inactive).

Consider `CCCNc1nc(-c2cccc(C(C)=O)c2)nc2c1ncn2-c1ccccc1`, for which the inhibition was -6.8% (inactive).

Consider `CC(=O)c1cccc(-c2nc3c(NCCCN4CCCC4=O)ncnc3n2C(C)C)c1`, for which the inhibition was 5.85% (inactive).

On to `Nc1nc(NCc2ccccc2)cc(NCc2cccnc2)n1`, for which the inhibition is -4.44% (inactive).

Turning to `Cn1cc(-c2cc(Nc3ccc(N4CCOCC4)cn3)ncc2Cl)cn1`, the inhibition is 53.2% (active).

Turning to `Cn1c(Nc2nc3ccc(C(=O)NCCO)cc3s2)nc2ccccc21`, the inhibition was 20.6% (inactive).

As for `FC(F)(F)c1ccc(Cn2cnc3c(Nc4ccccc4)nc(N4CCN(c5ccccn5)CC4)nc32)cc1`, the inhibition was -7.96% (inactive).

With `COc1cc(N2CCOCC2)ccc1Nc1cc(Nc2ccccc2-n2cccn2)c(C(F)(F)F)cn1`, the inhibition is 77% (active).

Take `CC(C)N(CCNC(=O)Cc1cn(-c2ccc(Nc3ccc(N4CCOCC4)cc3)nn2)c2ccccc12)C(C)C`: the inhibition is 5.92% (inactive).

For the origin of these results see PubChem BioAssay AID1259251 (The Scripps Research Institute Molecular Screening Center, 2017).
